Reference: PubChem BioAssay (Tox21)
A number with no mark means an inactive call. Records with an inconclusive call do not appear. A call without a number means that no potency is given here. Active and inactive are the calls of the source. Unless noted, calls follow the shape of the full dose curve.

Legend:
[1] = Nuclear factor erythroid 2-related factor 2/antioxidant responsive element (Nrf2/ARE) small molecule agonists: luciferase reporter gene qHTS assay in human keratinocytes (AID 1919969); details: KeratinoSens HaCaT ARE-luciferase, luminescence, 24 h; series mostly up to 92.4 µM; also: nearly all actives have a fitted effect of over 35% in size
[2] = target: Gonadotropin-releasing hormone receptor (Homo sapiens) (UniProt P30968); assay: Human gonadotropin-releasing hormone receptor (GnRHR) small molecule agonists, calcium flux assay in GnRHR-HEK293 cells (AID 1920063); details: calcium flux fluorescence, agonist mode; series mostly up to 57.6 µM; also: nearly all actives have a fitted effect of over 35% in size
How it was run: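 Fluorescence kinetics (480 nm excitation, 540 nm emission; 3 min, 1 s steps) report calcium mobilisation in human GnRHR-HEK293 cells in agonist mode. Dye incubation: 1 h, 37 C.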

[3] = target: KiSS-1 receptor (Homo sapiens) (UniProt Q969F8); assay: Human kisspeptin (KISS1R) small molecule agonists, calcium flux assay in KISS1R-HEK293 cells (AID 1920064; active = well fitted activation curve with a large enough effect in the repeat runs); details: KISS1R-HEK293, calcium flux fluorescence, agonist; series mostly up to 76.8 µM
How it was run: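 Measures KISS1R agonism through calcium-sensitive dye fluorescence in stably transfected HEK293 cells, read for 3 min after pin-tool compound delivery; 15-point titrations in triplicate.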

[4] = G protein-coupled receptor (GPCR) small molecule agonists, calcium flux assay: HEK293 wild type cell line counter screen (AID 1920065); details: HEK293 WT calcium flux, fluorescence, agonist mode; series mostly up to 57.6 µM
How it was run: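 Readout: fluorescence at 480 nm excitation/540 nm emission, sampled at 1 s intervals for 3 min. Cells had been cultured 18 h, then dye-loaded 1 h at 37 C before compound or ATP addition.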

[5] = p53 small molecule agonists, cell-based qHTS assay with human liver microsomes: qHTS cell viability counter screen (AID 1963579); details: p53RE-bla HCT-116 viability, ATP luminescence, 16 h, HLM; series mostly up to 66 µM; also: nearly all actives have a fitted effect of over 45% in size; also: potency is read from the fitted curve at half-maximal effect
How it was run: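 p53RE-bla cells, 4,000/well, dosed 5 hours after plating, with human liver microsomes (0.5 mg/mL final) plus NADPH (0.5 mg/mL final), 16 hours at 37 C. Viability read as CellTiter-Glo luminescence after 30 min at room temperature.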

[6] = p53 small molecule agonists, cell-based qHTS assay: qHTS cell viability counter screen (AID 1963581); details: p53RE-bla HCT-116 viability, ATP luminescence, 16 h; series mostly up to 66 µM; also: nearly all actives have a fitted effect of over 45% in size; also: potency is read from the fitted curve at half-maximal effect
How it was run: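 In the same plates used for the p53 bla reporter, HCT-116 cells given compounds for 16 h at 37 C received CellTiter-Glo; luminescence was recorded 30 min later at room temperature.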

[7] = target: 5-hydroxytryptamine receptor 2A (Homo sapiens) (UniProt P28223); assay: 5-hydroxytryptamine receptor 2A (HTR2A) small molecule antagonists, cell-based qHTS assay (AID 1963586); details: HTR2A-CHO cells, DOI-induced calcium flux, fluorescence; series mostly up to 61.5 µM; also: nearly all actives have a fitted effect of over 45% in size
How it was run: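 Antagonist-mode intracellular calcium assay: DOI (4 nM) added after 5 min compound pre-incubation at room temperature to dye-loaded HTR2A-CHO cells. Fluorescence followed for 3 min, sampled every second.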

[8] = target: 5-hydroxytryptamine receptor 2A (Homo sapiens) (UniProt P28223); assay: 5-hydroxytryptamine receptor 2A (HTR2A) small molecule agonists, cell-based qHTS assay (AID 1963587); details: HTR2A-CHO cells, calcium flux fluorescence, agonist mode; series mostly up to 76.8 µM; also: nearly all actives have a fitted effect of over 30% in size; also: potency is read from the fitted curve at half-maximal effect
How it was run: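 Kinetic calcium-flux fluorescence (2 min, 1 sec intervals) after compound addition in agonist mode. HTR2A-CHO cells were cultured 18 h, then dye-loaded 1 h at 37 C.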

[9] = target: Muscarinic acetylcholine receptor M1 (Homo sapiens) (UniProt P11229); assay: Cholinergic receptor muscarinic 1 (CHRM1) small molecule antagonists, cell-based qHTS assay (AID 1963588); details: CHRM1-CHO antagonist mode, calcium flux fluorescence; series mostly up to 61.5 µM; also: nearly all actives have a fitted effect of over 40% in size
How it was run: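 CHRM1-CHO calcium-flux assay, antagonist mode. Cells were seeded 18 h, dye-loaded 1 h at 37 C and given compound for 5 min at RT, then acetylcholine was added at 50nM. FDSS fluorescence was read 3 min; 15 concentrations, three runs.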

[10] = target: Muscarinic acetylcholine receptor M1 (Homo sapiens) (UniProt P11229); assay: Cholinergic receptor muscarinic 1 (CHRM1) small molecule agonists, cell-based qHTS assay (AID 1963589); details: CHRM1-CHO cells, agonist mode, calcium flux fluorescence; series mostly up to 76.8 µM; also: nearly all actives have a fitted effect of over 35% in size
How it was run: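 Each compound was tested at 15 concentrations across three independent runs on dye-loaded CHO cells stably expressing human CHRM1, reading intracellular calcium fluorescence kinetically at 1 sec intervals.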

[11] = target: D(2) dopamine receptor (Homo sapiens) (UniProt P14416); assay: Dopamine D2 receptor (DRD2) small molecule agonists, cell-based qHTS assay (AID 1963594); details: HEK293-DRD2 cAMP HTRF, agonist mode, 30 min; series mostly up to 92.4 µM; also: nearly all actives have a fitted effect of over 35% in size; also: potency is read from the fitted curve at half-maximal effect
How it was run: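 cAMP accumulation in DRD2-HEK293 cells measured by HTRF after 1 h detection; compounds added 10 min before NKH477 (200nM […]) forskolin-analogue stimulation, 30 min at room temperature, with Ro20-1724 present at 0.1 mM final.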

[12] = target: D(2) dopamine receptor (Homo sapiens) (UniProt P14416); assay: Dopamine D2 receptor (DRD2) small molecule antagonists, cell-based qHTS assay (AID 1963595; active = well fitted inhibition curve with a large enough effect in the signal ratio in the repeat runs, with a control signal flat; the % refers to the signal ratio); details: HEK293-DRD2 cAMP HTRF antagonist mode; series mostly up to 92.4 µM
How it was run: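 HTRF cAMP read-out at 665 and 620 nm emission (340 nm excitation). Antagonist mode: compounds were tested against 12 nM quinpirole in DRD2-HEK293 cells, with 200 nM NKH477 raising cAMP and 0.1 mM Ro20-1724 blocking its breakdown.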

[13] = p53 small molecule agonists, cell-based qHTS assay with rat liver microsomes: qHTS cell viability counter screen (AID 1963580); details: p53RE-bla HCT-116 + rat microsomes, ATP viability, 16 h; series mostly up to 66 µM; also: nearly all actives have a fitted effect of over 45% in size; also: potency is read from the fitted curve at half-maximal effect
How it was run: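 HCT-116 p53RE-bla, 4,000 cells/well, 5 h pre-incubation; cpd + rat liver microsomes 0.5 mg/mL + NADPH 0.5 mg/mL (final); 16 h, 37 C; CellTiter-Glo, 30 min RT; luminescence.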

[14] = cAMP Responsive Elements (CRE) small molecule agonists, cell-based qHTS assay (AID 1963590); details: CRE-bla HEK293T, beta-lactamase FRET ratio, 3 h; series mostly up to 92.4 µM
How it was run: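 Cell line: CRE-bla HEK 293T; medium DMEM/10% dialyzed FBS/0.1 mM NEAA/1 mM pyruvate/25 mM HEPES; 3 h compound exposure; beta-lactamase FRET readout after 2 h substrate loading at RT.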

[15] = cAMP Responsive Elements (CRE) small molecule antagonists, cell-based qHTS assay (AID 1963591; active = well fitted inhibition curve with a large enough effect in the signal ratio in the repeat runs, not every such curve was filed as active; the % refers to the signal ratio); details: CRE-bla HEK293T, beta-lactamase FRET ratio; series mostly up to 92.4 µM
How it was run: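 Inhibition of NKH477-driven (0.25 uM final) CRE-beta-lactamase signal in HEK293T cells, 3 h compound exposure at 37 °C, detected by FRET substrate fluorescence.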

[16] = target: Beta-2 adrenergic receptor (Homo sapiens) (UniProt P07550); assay: Adrenergic beta2 receptor (ADRB2) small molecule antagonists, cell-based qHTS assay (AID 1963592); details: CHO-ADRB2 cells, isoproterenol-stimulated cAMP HTRF ratio, 0.5 h; series mostly up to 92.4 µM; also: nearly all actives have a fitted effect of over 50% in size
How it was run: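 Cells (CHO, stable ADRB2 overexpression) incubated 18-20hr at 37C; compounds added from DMSO; agonist mix (1nM isoproterenol, 100uM IBMX, 25uM Ro-20-1724) added; 0.5hr RT; d2-cAMP and anti-cAMP-cryptate added; 1hr RT; 665/615 nm read.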

[17] = target: Beta-2 adrenergic receptor (Homo sapiens) (UniProt P07550); assay: Adrenergic beta2 receptor (ADRB2) small molecule agonists, cell-based qHTS assay (AID 1963593); details: CHO-ADRB2 cells, cAMP HTRF, 30 min; series mostly up to 92.4 µM;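 also: CHO cells stably overexpressing human ADRB2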
How it was run: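 CHO cells stably over-expressing ADRB2 were plated overnight at 37C, then dosed with compounds plus a stimulation mix containing 100uM IBMX and 25uM Ro-20-1724 for 0.5hr at room temperature. cAMP was measured by HTRF competition, 1hr.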

[18] = p53 small molecule agonists, cell-based qHTS assay with human liver microsomes (AID 1963577); details: HCT-116 p53RE-bla with human liver microsomes, ratio, 16 h; series mostly up to 66 µM
How it was run: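 p53RE-bla cells, 4,000/well, compound added after 5 h, with human liver microsomes 0.5 mg/mL and NADPH 0.5 mg/mL final; 16 h at 37 C, then LiveBLAzer 2 h RT, fluorescence.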

[19] = p53 small molecule agonists, cell-based qHTS assay with rat liver microsomes (AID 1963578); details: HCT-116 p53RE-bla, beta-lactamase ratio, 16 h; series mostly up to 66 µM
How it was run: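 p53RE-bla cells, 4,000/well, pre-incubated 5 h, then given compounds plus rat liver microsomes (0.5 mg/mL final) and NADPH (0.5 mg/mL final). Incubation 16 h at 37 C; beta-lactamase reporter read by LiveBLAzer fluorescence after 2 h at room temperature.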

[20] = p53 small molecule agonists, cell-based qHTS assay (AID 1963582; active = well fitted activation curve with a large enough effect in the signal ratio in the repeat runs, not every such curve was filed as active; the % refers to the signal ratio); details: HCT-116 p53RE-bla reporter, beta-lactamase FRET ratio, 16 h; series mostly up to 66 µM
How it was run: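 Compounds are pin-transferred in DMSO onto p53RE-bla cells and incubated 16 h at 37 C. The B/G FRET beta-lactamase substrate is then applied for 2 h at RT and fluorescence recorded.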

Chain of 5-hydroxytryptamine receptor 2A (Homo sapiens) (P28223 whole entry, looked up): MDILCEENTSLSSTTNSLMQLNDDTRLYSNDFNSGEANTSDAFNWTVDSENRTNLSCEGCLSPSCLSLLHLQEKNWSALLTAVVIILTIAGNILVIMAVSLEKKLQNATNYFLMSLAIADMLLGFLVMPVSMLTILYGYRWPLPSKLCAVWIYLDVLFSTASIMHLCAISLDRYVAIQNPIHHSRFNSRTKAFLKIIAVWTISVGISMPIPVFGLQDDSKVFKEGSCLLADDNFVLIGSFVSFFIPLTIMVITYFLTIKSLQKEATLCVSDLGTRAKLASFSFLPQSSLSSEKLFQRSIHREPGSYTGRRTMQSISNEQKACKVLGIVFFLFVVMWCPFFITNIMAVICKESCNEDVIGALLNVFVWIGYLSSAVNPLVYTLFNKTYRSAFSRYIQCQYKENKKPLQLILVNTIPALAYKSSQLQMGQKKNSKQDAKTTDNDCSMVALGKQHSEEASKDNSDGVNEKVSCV
Chain of Beta-2 adrenergic receptor (Homo sapiens) (P07550 whole entry, looked up): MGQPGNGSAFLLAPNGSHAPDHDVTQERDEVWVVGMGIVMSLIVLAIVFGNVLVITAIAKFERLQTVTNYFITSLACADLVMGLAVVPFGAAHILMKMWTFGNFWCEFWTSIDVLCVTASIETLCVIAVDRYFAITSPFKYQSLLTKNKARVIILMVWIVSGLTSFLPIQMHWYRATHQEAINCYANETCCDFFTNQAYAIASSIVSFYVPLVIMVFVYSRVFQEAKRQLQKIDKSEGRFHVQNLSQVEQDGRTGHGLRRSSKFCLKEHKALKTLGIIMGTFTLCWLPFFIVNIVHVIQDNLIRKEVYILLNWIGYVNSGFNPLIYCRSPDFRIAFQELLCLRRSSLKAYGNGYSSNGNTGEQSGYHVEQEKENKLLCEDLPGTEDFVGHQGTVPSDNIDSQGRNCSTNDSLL
Chain of Gonadotropin-releasing hormone receptor (Homo sapiens) (P30968 whole entry, looked up): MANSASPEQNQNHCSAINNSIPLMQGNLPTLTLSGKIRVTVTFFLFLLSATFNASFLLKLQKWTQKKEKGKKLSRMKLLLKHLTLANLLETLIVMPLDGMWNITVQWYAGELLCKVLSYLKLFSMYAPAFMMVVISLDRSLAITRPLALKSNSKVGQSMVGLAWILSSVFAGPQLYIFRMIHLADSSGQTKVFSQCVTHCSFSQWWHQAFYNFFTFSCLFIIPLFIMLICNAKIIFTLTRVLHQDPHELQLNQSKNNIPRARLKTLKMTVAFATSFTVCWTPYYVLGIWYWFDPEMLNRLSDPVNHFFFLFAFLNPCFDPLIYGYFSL
Chain of Muscarinic acetylcholine receptor M1 (Homo sapiens) (P11229 whole entry, looked up): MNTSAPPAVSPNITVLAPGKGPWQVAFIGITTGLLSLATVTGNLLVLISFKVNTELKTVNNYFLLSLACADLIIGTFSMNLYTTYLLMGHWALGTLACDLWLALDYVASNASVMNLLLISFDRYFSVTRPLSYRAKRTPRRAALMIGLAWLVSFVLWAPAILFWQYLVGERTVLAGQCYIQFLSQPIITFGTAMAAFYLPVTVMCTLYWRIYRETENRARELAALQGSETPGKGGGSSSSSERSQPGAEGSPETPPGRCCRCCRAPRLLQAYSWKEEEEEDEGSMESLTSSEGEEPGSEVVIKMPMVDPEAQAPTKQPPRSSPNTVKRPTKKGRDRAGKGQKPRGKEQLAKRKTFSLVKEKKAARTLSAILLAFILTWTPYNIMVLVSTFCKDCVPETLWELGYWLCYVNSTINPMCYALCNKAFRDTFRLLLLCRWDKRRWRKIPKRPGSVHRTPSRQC
Chain of KiSS-1 receptor (Homo sapiens) (Q969F8 whole entry, looked up): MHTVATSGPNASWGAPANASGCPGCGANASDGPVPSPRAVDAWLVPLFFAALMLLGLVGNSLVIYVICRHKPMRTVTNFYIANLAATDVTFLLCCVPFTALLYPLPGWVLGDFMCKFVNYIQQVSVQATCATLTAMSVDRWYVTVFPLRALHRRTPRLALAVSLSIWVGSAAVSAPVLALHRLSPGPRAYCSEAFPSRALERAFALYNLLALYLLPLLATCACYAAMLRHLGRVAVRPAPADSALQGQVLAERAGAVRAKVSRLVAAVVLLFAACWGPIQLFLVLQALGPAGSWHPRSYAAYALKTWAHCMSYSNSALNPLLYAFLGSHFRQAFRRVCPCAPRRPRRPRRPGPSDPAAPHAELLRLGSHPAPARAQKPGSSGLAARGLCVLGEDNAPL
Chain of D(2) dopamine receptor (Homo sapiens) (P14416 whole entry, looked up): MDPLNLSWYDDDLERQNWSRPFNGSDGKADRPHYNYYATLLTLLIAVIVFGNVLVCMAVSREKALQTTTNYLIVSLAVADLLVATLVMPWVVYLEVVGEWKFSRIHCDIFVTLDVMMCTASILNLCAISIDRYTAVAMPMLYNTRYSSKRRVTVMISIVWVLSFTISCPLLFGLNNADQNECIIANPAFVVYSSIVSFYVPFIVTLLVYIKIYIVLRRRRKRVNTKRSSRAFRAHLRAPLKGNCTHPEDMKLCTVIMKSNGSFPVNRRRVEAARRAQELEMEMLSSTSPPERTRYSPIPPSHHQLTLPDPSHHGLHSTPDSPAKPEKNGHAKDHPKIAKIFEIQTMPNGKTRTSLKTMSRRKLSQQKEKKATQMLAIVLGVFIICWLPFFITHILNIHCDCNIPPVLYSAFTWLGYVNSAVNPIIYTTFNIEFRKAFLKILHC

| SMILES | Potency [1] | Potency [2] | Potency [3] | Potency [4] | Potency [5] | Potency [6] | Potency [7] | Potency [8] | Potency [9] | Potency [10] | Potency [11] | Potency [12] | Potency [13] | Potency [14] | Potency [15] | Potency [16] | Potency [17] | Potency [18] | Potency [19] | Potency [20] |
| --- | --- | --- | --- | --- | --- | --- | --- | --- | --- | --- | --- | --- | --- | --- | --- | --- | --- | --- | --- | --- |
| Cc1c(Cl)c(=O)oc2cc(O)ccc12 | inactive | inactive | inactive | inactive | inactive | inactive | inactive | inactive | inactive | inactive | inactive | inactive | – | – | – | – | – | – | – | – |
| O=[N+]([O-])c1cccc(Cl)c1Cl | inactive | inactive | inactive | inactive | – | – | inactive | inactive | inactive | inactive | inactive | inactive | inactive | inactive | inactive | inactive | inactive | – | – | – |
| CCOc1cccc(-n2cc(C(=O)N3CCN(c4cc(C(=O)O)c5ccccc5c4)CC3)nc2-c2ccc(C)cc2)c1 | inactive | inactive | inactive | – | 17.4 µM (active) | 24.6 µM (active) | – | 0.0933 µM (active) | – | inactive | 65.5 µM (active) | inactive | 24.6 µM (active) | – | – | – | – | inactive | inactive | – |
| Oc1cc2c(cc1O)[C@H]1c3ccc(O)c(O)c3OC[C@@]1(O)C2 | inactive | inactive | inactive | – | inactive | – | inactive | inactive | inactive | inactive | – | – | inactive | inactive | – | – | – | inactive | inactive | – |
| O=[N+]([O-])c1ccc(Nc2ccc(Nc3ccccc3)c(S(=O)(=O)O)c2)c([N+](=O)[O-])c1 | inactive | inactive | inactive | – | inactive | inactive | inactive | inactive | – | – | inactive | inactive | inactive | inactive | inactive | inactive | inactive | inactive | inactive | – |
| CCCCN(CCCC)CCC(O)c1cc2c(Cl)cc(Cl)cc2c2cc(C(F)(F)F)ccc12 (centres undefined) | inactive | inactive | inactive | inactive | – | inactive | inactive | inactive | inactive | inactive | inactive | inactive | inactive | inactive | – | inactive | inactive | – | – | – |
| Clc1cccc(-c2cc(Cl)cc(Cl)c2)c1 | inactive | inactive | inactive | inactive | inactive | – | inactive | inactive | inactive | inactive | inactive | inactive | – | inactive | – | inactive | inactive | – | – | – |
| CC1=NN(c2cc(Cl)c(S(=O)(=O)O)cc2Cl)C(=O)C1N=Nc1ccc(S(=O)(=O)O)cc1 (centres undefined) | inactive | inactive | inactive | – | inactive | inactive | inactive | inactive | inactive | inactive | inactive | inactive | – | inactive | inactive | inactive | inactive | inactive | inactive | inactive |
